Tests used:
Assay in all cases: PBM binding z-score (relative to random genomic background probes); higher = stronger binding; sequences stand for … in GC…GCGATTGACAGCGTAGAATGAAGG
[1] = test system: FXR:RXRa (NR concentration 270 nM, RXRa partner concentration 90 nM)
Method in brief: (§1)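 Binding buffer was PBS pH 7.4 with 2% milk, 0.02% Triton X-100, 1 mM DTT, 0.2 mg/mL BSA and 0.4 mg/ml salmon testes DNA. In it, ligand-free nuclear receptor dimers were incubated 1 h on custom Agilent 4×180K protein-binding microarrays carrying double-stranded probes. Antibodies against each partner (one per run) detected binding, and z-scores were calculated against random background probes after regression normalization of scanned fluorescence.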

[2] = test system: LXRa:RXRa (NR concentration 270 nM, RXRa partner concentration 90 nM)
Method in brief: as §1

[3] = test system: LXRa homodimer (NR concentration 270 nM)
Method in brief: as §1

[4] = test system: LXRb:RXRa (NR concentration 270 nM, RXRa partner concentration 90 nM)
Method in brief: as §1

[5] = test system: LXRb homodimer (NR concentration 270 nM)
Method in brief: as §1

[6] = test system: PPARa:RXRa (NR concentration 270 nM, RXRa partner concentration 90 nM)
Method in brief: as §1

[7] = test system: PPARg:RXRa (NR concentration 180 nM, RXRa partner concentration 90 nM)
Method in brief: as §1

[8] = test system: PPARg:RXRa 270nM:90nM, anti-RXR (NR concentration 270 nM, RXRa partner concentration 90 nM)
Method in brief: as §1

[9] = test system: PPARg:RXRa 30nM:10nM, anti-RXR (NR concentration 30 nM, RXRa partner concentration 10 nM)
Method in brief: as §1

[10] = test system: PPARg:RXRa 90nM:30nM, anti-RXR (NR concentration 90 nM, RXRa partner concentration 30 nM)
Method in brief: as §1

[11] = test system: PPARg:RXRa DBDmut IVT, anti-RXR (DBD mutation: RXRa K156A/R161A, NR concentration 270 nM, RXRa partner concentration 90 nM)
Method in brief: as §1

[12] = test system: PPARg:RXRa IVT, anti-PPARg (NR concentration 270 nM, RXRa partner concentration 90 nM)
Method in brief: as §1

[13] = test system: PPARg DBDmut:RXRa IVT, anti-PPARg (DBD mutation: PPARg1 K132A/R137A, NR concentration 270 nM, RXRa partner concentration 90 nM)
Method in brief: as §1

[14] = test system: PPARg DBDmut IVT, anti-PPARg (DBD mutation: PPARg1 K132A/R137A, NR concentration 270 nM)
Method in brief: as §1

[15] = test system: PPARg homodimer (NR concentration 180 nM)
Method in brief: as §1

[16] = test system: PXR:RXRa (NR concentration 270 nM, RXRa partner concentration 90 nM)
Method in brief: as §1

[17] = test system: PXR homodimer (NR concentration 270 nM)
Method in brief: as §1

[18] = test system: RARa:RXR (NR concentration 270 nM, RXRa partner concentration 90 nM)
Method in brief: as §1

[19] = test system: RARa homodimer (NR concentration 270 nM)
Method in brief: as §1

Sequence | PBM binding z-score [1] | PBM binding z-score [2] | PBM binding z-score [3] | PBM binding z-score [4] | PBM binding z-score [5] | PBM binding z-score [6] | PBM binding z-score [7] | PBM binding z-score [8] | PBM binding z-score [9] | PBM binding z-score [10] | PBM binding z-score [11] | PBM binding z-score [12] | PBM binding z-score [13] | PBM binding z-score [14] | PBM binding z-score [15] | PBM binding z-score [16] | PBM binding z-score [17] | PBM binding z-score [18] | PBM binding z-score [19]
CGTCCAAGGTCAGCAGGTCACTGAAAGCGACGTG | 6.56 | 4.66 | 0.808 | 3.7 | 0.0267 | 5.5 | 5.54 | 5.5 | 1.58 | 4.01 | 3.75 | 4.56 | 0.394 | -1.07 | 5.36 | 4.71 | 0.781 | 6.22 | 2.7
CGTCAAAGCTCAACTAAGGTAACGTAAAGCACGC | 0.16 | -0.241 | -0.0906 | -0.093 | -0.32 | -0.0617 | 0.335 | -0.241 | -0.2 | -0.494 | 0.431 | -0.398 | -1.05 | -0.108 | 0.191 | -0.124 | -0.0533 | 0.83 | -0.0738
TTACCAAGGTGAAAGGTCGTTGAGGCACGCCTTG | 3.79 | 3.61 | 0.199 | 2.74 | -0.545 | 5.53 | 9.39 | 8.28 | 7.31 | 9.21 | 2.94 | 5.16 | 0.87 | 2.27 | 2.82 | 3.98 | 0.614 | 6.03 | 0.265
CCCCGGAGGACAGAAGGTCAGAGCTGTCCGCTTT | 0.952 | 1.41 | 0.417 | 1.09 | -0.645 | 1.87 | -0.0611 | 0.529 | -0.911 | 0.0217 | -0.634 | -0.0521 | -2.12 | -1.93 | 1.56 | 1.25 | -0.156 | 1.87 | 0.0931
TAGCCTAGGTCAGATCGGGCGAGTATACGCTATA | 1.73 | 1.03 | -0.449 | 0.569 | -0.387 | 1.58 | 0.654 | 1.08 | -0.174 | 0.958 | 0.488 | 1.31 | -0.335 | -0.507 | 0.138 | 0.314 | -0.678 | 0.971 | -1.26
ATCTCTAGGTAAAGTTCATTGAAAGATCGATAGA | 2.67 | 3.78 | 4.69 | 2.63 | 1.81 | 3.5 | 4.69 | 5.51 | 3.5 | 5.54 | 2.31 | 2.83 | 2.23 | 2 | 2.58 | 4.46 | 5.32 | 2.76 | 2.29
TAGCCTAGGACATGCGGGCCAGTATAGTGTCGGC | -0.531 | -0.882 | -1.1 | -1.16 | -1.2 | -0.741 | 0.232 | -0.867 | -0.747 | -0.931 | -0.985 | -0.448 | -1.11 | -0.53 | -1.04 | -0.867 | -0.905 | -0.797 | -0.552
CAACCTAGGTCACGAAAGGTCAAAGTCGAATGAC | 7.63 | 8.28 | 8.29 | 7.81 | 2.82 | 6.92 | 7.93 | 7.32 | 4.53 | 6.39 | 5.05 | 6.58 | 1.6 | 1.91 | 4.46 | 7.28 | 2.49 | 6.93 | 1.71
